Where “and” joins values, the source holds several entries; their conditions need not be identical. Identical values can stand only once. Calls of active or inactive are those of the source. Rule as the data show it, unless noted: active = inhibition above about 80%; inactive = the rest.
Key:
[1] = LFS_MB_1R medulloblastoma cell growth inhibition, synergistic combos for chromothripsis tumors, cisplatin or BGB combos (AID 1671452); conditions: LFS_MB_1R medulloblastoma cells, stronger effect = higher value;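 also: cells exposed for 96 hours before readout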
[2] = CRL2098 osteosarcoma cell growth inhibition, synergistic combos for chromothripsis tumors, BGB or cisplatin IC20 combos (AID 1671454); conditions: CRL2098 osteosarcoma cells, drug combinations, stronger effect = higher value;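 also: cells exposed for 96 h before readout; 0% = vehicle DMSO and 100% = killing by high DMSO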
[3] = HD-MB03 medulloblastoma cell growth inhibition, synergistic combos for chromothripsis tumors, BGB or cisplatin IC20 combos (AID 1671455; in the data active = inhibition above about 83%;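 also: 0% = vehicle DMSO and 100% = high DMSO as cytotoxic control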); conditions: HD-MB03 medulloblastoma cells, stronger effect = higher value
[4] = UWB1.289 ovarian carcinoma cell growth inhibition, synergistic combos for chromothripsis tumors, BGB or cisplatin combos (AID 1671456); conditions: UWB1.289 ovarian carcinoma cells, stronger effect = higher value;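 also: cells exposed to compound for four days; 0% = vehicle DMSO and 100% = killing by high DMSO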
[5] = LFS_MB_2R medulloblastoma cell growth inhibition, synergistic combos for chromothripsis tumors, cisplatin combos (AID 1671457); conditions: LFS_MB_2R medulloblastoma cells, stronger effect = higher value;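 also: cells exposed to compound for four days before readout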
[6] = UWB1.289_BRCA1 ovarian cancer growth, cell-based, BGB or cisplatin combinations (AID 1671459); conditions: UWB1.289 BRCA1 ovarian carcinoma, drug combinations, stronger effect = higher value
[7] = human astrocyte viability loss, single and combined drugs, cytotoxicity control for chromothriptic childhood tumor combination screen, cell-based, BGB or cisplatin IC20 combos (AID 1671460); conditions: Human astrocytes, drug combinations, stronger effect = higher value;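 also: cells exposed to compounds for 96 hours before viability readout; 0% = vehicle and 100% = killing control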
[8] = growth inhibition of CRL1545 osteosarcoma cells, cell-based, cisplatin and BGB IC20 combos (AID 1671464); conditions: stronger effect = higher value;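 also: cells exposed to compound for 96 hours before readout; 0% = vehicle DMSO and 100% = high DMSO killing control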
[9] = target: NAD(+) hydrolase SARM1 (Homo sapiens) (UniProt Q6SZW1); experiment: SARM1 TIR NADase inhibitors, cell lysate, NAD-Glo luminescence (AID 1508614;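 active = compound whose remaining NAD level is above about 45 nM, limit read from the data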;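 also: higher remaining NAD means stronger inhibition of SARM1 NADase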); conditions: SAM-TIR HEK293T lysate NADase, at 1 µM, stronger effect = higher value
[10] = viability rescue of complex I mutant cybrids, primary screen, cell-based, galactose medium, ATP luminescence (AID 1645843;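 active = z-score of at least 1.8 in each of two replicates, scored against plate mean and spread of sample wells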;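 also: positive z means more ATP and so rescue of galactose-driven cybrid death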); conditions: complex I mutant cybrid cells, 72 h, stronger effect = higher value
[11] = kinase inhibitors against Plasmodium liver-stage infection, cell-based, known kinase inhibitor set, luminescence, hepatoma host viability (AID 624392; call rule not given here;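 also: infected cells incubated roughly two days before readout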); conditions: Plasmodium liver stage in hepatoma cells, luciferase luminescence, concentration not given here; liver cell % of control: measured here: host liver cell viability; parasite % of control: stronger effect = lower value
[12] = hESC survival regulators, cell-based (AID 493140; call rule not given here;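 also: cells exposed to compounds for four days before counting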); conditions: human embryonic stem cell survival screen; stronger effect = higher value
[13] = liver-stage malaria parasite growth inhibition, primary screen, cell-based, HepG2, luciferase luminescence, HepG2 viability (AID 624349; in the data active = parasite load remaining mostly below about 12%, no sharp cut-off; inactive = mostly above about 10%;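 also: 100% = mean of DMSO negative control wells on the same plate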); conditions: P. berghei liver stage in HepG2, luciferase luminescence, concentration not given here; parasite load remaining: stronger effect = lower value; viability: measured here: HepG2 viability without parasites
[14] = target: Mitogen-activated protein kinase 7 (Homo sapiens) (UniProt Q13164); experiment: ERK5 transactivation activators in reporter cells, primary screen, cell-based, HTS (AID 1508626;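 active = luciferase signal above three times the same-plate solvent-only control wells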;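 also: luciferase driven by Gal4-ERK5 fusion binding five Gal4 sites before minimal TATA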); conditions: HeLa Gal4-ERK5 transactivation, 18 h, at 5 µM, stronger effect = higher value
[15] = circadian clock period modulators, cell-based, LOPAC library, luminescence reporter (AID 2774; call rule not given here;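 also: values are relative to mean of DMSO wells on each plate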); conditions: circadian reporter cells, at 7 µM, actives lie on both sides
[16] = system: Hepatitis C virus NS3 helicase; experiment: HCV NS3 helicase inhibitors, primary screen, biochemical, fluorescence polarization, LOPAC1280 library (AID 687035; in the data active = inhibition above about 37%); conditions: Purified HCV NS3 helicase, Cy5-dT15 ssDNA binding fluorescence polarization; stronger effect = higher value; concentration not given here
[17] = Cy5 fluorescence quenching or enhancement artefacts, artefact control for HCV NS3 helicase inhibitor project, biochemical, LOPAC1280 (AID 687037; call rule not given here); conditions: Cy5-DNA-NS3h complex fluorescence interference counterscreen
[18] = phospholipid biosynthesis inhibitors in animal cells, primary screen, cell-based, LOPAC library, screen 4 (AID 1347384; call rule not given here); conditions: phospholipid biosynthesis inhibition screen, at 10 µM
[19] = measured here: combination with BGB IC40, at 0.05 µM
[20] = measured here: combination with cisplatin, at 0.5 µM
[21] = measured here: combination with cisplatin, at 5 µM
[22] = measured here: combination with BGB at IC20, at 0.5 µM
[23] = measured here: combination with cisplatin at IC20, at 0.5 µM
[24] = measured here: combo with BGB at IC20, at 0.5 µM
[25] = measured here: combo with cisplatin at IC20, at 0.5 µM
[26] = measured here: inhibition with BGB combination, at 0.05 µM
[27] = measured here: inhibition with cisplatin combination, at 0.05 µM
[28] = BGB combination, concentration series, at 5 µM
[29] = cisplatin combination, concentration series, at 5 µM
[30] = measured here: combo with BGB IC20, at 0.5 µM
[31] = measured here: combo with cisplatin IC20, at 0.5 µM
[32] = measured here: with BGB IC20 combination, at 0.5 µM
[33] = measured here: with cisplatin IC20 combination, at 0.5 µM

Chain of NAD(+) hydrolase SARM1 (Homo sapiens) (Q6SZW1 whole entry, looked up): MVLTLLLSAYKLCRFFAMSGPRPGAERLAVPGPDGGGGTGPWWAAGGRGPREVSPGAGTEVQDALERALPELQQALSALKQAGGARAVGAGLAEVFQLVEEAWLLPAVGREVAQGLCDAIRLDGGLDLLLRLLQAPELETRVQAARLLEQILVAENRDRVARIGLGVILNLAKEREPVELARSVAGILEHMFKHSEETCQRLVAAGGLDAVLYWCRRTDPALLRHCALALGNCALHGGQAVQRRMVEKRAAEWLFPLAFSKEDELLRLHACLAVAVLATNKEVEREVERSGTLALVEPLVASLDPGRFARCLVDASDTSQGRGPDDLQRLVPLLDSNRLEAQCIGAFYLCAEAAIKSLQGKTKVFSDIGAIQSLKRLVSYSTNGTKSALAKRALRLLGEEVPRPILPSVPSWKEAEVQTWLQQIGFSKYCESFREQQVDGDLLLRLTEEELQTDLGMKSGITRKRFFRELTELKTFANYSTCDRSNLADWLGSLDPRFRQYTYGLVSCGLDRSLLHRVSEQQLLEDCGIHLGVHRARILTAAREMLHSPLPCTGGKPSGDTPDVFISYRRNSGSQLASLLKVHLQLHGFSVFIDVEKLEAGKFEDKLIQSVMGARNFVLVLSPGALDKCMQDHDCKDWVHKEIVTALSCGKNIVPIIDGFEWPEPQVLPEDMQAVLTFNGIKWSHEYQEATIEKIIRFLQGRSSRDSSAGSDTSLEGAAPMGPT
Chain of Mitogen-activated protein kinase 7 (Homo sapiens) (Q13164 whole entry, looked up, the tested form may be a part): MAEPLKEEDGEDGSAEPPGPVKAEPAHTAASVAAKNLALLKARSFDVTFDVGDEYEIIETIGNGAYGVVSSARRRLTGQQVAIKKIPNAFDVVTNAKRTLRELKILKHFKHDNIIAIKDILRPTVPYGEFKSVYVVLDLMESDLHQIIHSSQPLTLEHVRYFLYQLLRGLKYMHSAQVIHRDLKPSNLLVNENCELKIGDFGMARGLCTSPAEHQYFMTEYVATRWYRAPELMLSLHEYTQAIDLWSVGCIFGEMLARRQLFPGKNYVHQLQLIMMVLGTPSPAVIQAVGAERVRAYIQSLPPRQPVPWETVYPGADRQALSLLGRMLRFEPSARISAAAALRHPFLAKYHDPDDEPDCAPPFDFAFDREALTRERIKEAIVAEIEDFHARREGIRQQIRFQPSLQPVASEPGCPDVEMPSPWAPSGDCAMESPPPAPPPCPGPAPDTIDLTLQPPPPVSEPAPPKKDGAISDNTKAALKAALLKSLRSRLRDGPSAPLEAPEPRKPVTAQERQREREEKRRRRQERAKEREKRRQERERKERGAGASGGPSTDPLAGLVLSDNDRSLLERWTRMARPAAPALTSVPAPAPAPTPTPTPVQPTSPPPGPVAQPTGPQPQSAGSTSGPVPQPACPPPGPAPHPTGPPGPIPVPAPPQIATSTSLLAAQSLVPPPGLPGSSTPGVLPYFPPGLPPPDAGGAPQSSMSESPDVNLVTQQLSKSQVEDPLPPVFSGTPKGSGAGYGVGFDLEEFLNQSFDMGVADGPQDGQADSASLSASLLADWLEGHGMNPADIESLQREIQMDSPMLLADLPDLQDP

Question: With `O=C(CCCCCCNC(=O)c1cnc(N(c2ccccc2)c2ccccc2)nc1)NO` as the molecule, how does the inhibition ([1]; at 0.5 µM) read?
Answer: -2.12% (inactive) and -15.9% (inactive)

Question: What about the inhibition [1, 19] of the same molecule?
Answer: -29.1% and -24.9%

Question: And the inhibition [1, 20]?
Answer: 6.1% and -31.8%

Question: And the inhibition [1, 21]?
Answer: 84.8% and 59.4%

Question: And the inhibition ([2]; at 0.5 µM)?
Answer: -71.5% (inactive) and -77.4% (inactive)

Question: What about the inhibition [2, 22] of the same molecule?
Answer: -57.1% and -110%

Question: And the inhibition [2, 23]?
Answer: -110% and -74.1%

Question: And the inhibition ([3]; at 0.5 µM)?
Answer: 1.23% (inactive) and -11.6% (inactive)

Question: What about the inhibition [3, 24] of the same molecule?
Answer: -8.85% and -13.2%

Question: What about the inhibition [3, 25] of the same molecule?
Answer: 14.2% and -7.98%

Question: What about the inhibition ([4]; at 0.5 µM) of the same molecule?
Answer: 1.59% (inactive) and 9.83% (inactive)

Question: And the inhibition [4, 26]?
Answer: -25.2% and -41.7%

Question: And the inhibition [4, 27]?
Answer: -17.6% and -12.7%

Question: What about the inhibition ([5]; at 0.5 µM) of the same molecule?
Answer: -17.5% (inactive) and -17% (inactive)

Question: What about the inhibition [5, 20] of the same molecule?
Answer: -3.75% and -9.43%

Question: And the inhibition [5, 21]?
Answer: 74.7% and 60.9%

Question: What about the inhibition [6, 28] of the same molecule?
Answer: 47.7% and 28.3%

Question: What about the inhibition ([6]; at 0.5 µM) of the same molecule?
Answer: 1.98% (inactive) and -9.53% (inactive)

Question: And the inhibition [6, 29]?
Answer: 66.1% and 58.6%

Question: What about the inhibition ([7]; at 0.5 µM) of the same molecule?
Answer: -18.3% (inactive) and 0.04% (inactive)

Question: What about the inhibition [7, 30] of the same molecule?
Answer: -21.3% and 12.4%

Question: What about the inhibition [7, 31] of the same molecule?
Answer: -18.3% and -8.91%

Question: And the inhibition ([8]; at 0.5 µM)?
Answer: -14% (inactive) and -9.25% (inactive)

Question: What about the inhibition [8, 32] of the same molecule?
Answer: -11% and -28.2%

Question: And the inhibition [8, 33]?
Answer: -17.4% and -1.39%

Question: And the inhibition ([8]; single agent, at 0.05 µM)?
Answer: -31.8% and -21.9%

Question: And the inhibition ([8]; single agent, at 5 µM)?
Answer: 89.1% and 74.4%

Question: For `C[Se]CCC(N)C(=O)O` (configuration not stated), which remaining NAD [9] is on record?
Answer: 10 nM (inactive)

Question: Which z-score [10] does the source give for `Clc1ccc2c(N3CCN(CCCN4CCN(c5ccnc6cc(Cl)ccc56)CC4)CC3)ccnc2c1` here?
Answer: -0.6 (inactive)

Question: Which liver cell % of control [11] does the source give for `Cc1ccc(C(=O)Nc2cccc(C(F)(F)F)c2)cc1-c1ccc2nc(NCCN3CCOCC3)ncc2c1` here?
Answer: 51.5% and 76.3% and 85.2%

Question: What about the parasite % of control [11] of the same molecule?
Answer: 60.4% (inactive) and 252% (inactive) and 87.5% (inactive)

Question: For `c1cc(OCCN2CCCCC2)cc(-c2n[nH]c3ccc(-c4ncn[nH]4)cc23)c1`, which liver cell % of control [11] is on record?
Answer: 77.7% and 82.4% and 94%

Question: And the parasite % of control [11]?
Answer: 63.2% (inactive) and 149% (inactive) and 87% (inactive)

Question: For `CO[C@H]1/C=C/O[C@@]2(C)Oc3c(C)c(O)c4c(O)c(c(/C=N/N5CCN(C)CC5)c(O)c4c3C2=O)NC(=O)/C(C)=C\C=C\[C@H](C)[C@H](O)[C@@H](C)[C@@H](O)[C@@H](C)[C@H](OC(C)=O)[C@@H]1C`, which survival [12] is on record?
Answer: 9.5 (inactive)

Question: What about the parasite load remaining [13] of the same molecule?
Answer: 95.1% (inactive) and 71.6% (inactive) and 41.3% (inactive)

Question: What about the viability [13] of the same molecule?
Answer: 99.1% and 71.9% and 96.5%

Question: What about the remaining NAD [9] of the same molecule?
Answer: 10 nM (inactive)

Question: And the luciferase signal [14]?
Answer: 44 AU (inactive)

Question: What about the z-score [10] of the same molecule?
Answer: 1.12 (inactive)

Question: With `CCCCc1nc2cc(/C=C/C(=O)NO)ccc2n1CCN(CC)CC` as the molecule, how does the inhibition ([1]; at 0.5 µM) read?
Answer: 31% (inactive)

Question: What about the inhibition [1, 19] of the same molecule?
Answer: -30.9%

Question: What about the inhibition [1, 20] of the same molecule?
Answer: 45.7%

Question: And the inhibition [1, 21]?
Answer: 97.5%

Question: What about the inhibition ([2]; at 0.5 µM) of the same molecule?
Answer: -2.27% (inactive)

Question: And the inhibition [2, 22]?
Answer: -16.1%

Question: And the inhibition [2, 23]?
Answer: 1.66%

Question: And the inhibition ([3]; at 0.5 µM)?
Answer: 93.3% (active)

Question: And the inhibition [3, 24]?
Answer: 95.7%

Question: What about the inhibition [3, 25] of the same molecule?
Answer: 99.3%

Question: What about the inhibition ([4]; at 0.5 µM) of the same molecule?
Answer: 46.9% (inactive)

Question: What about the inhibition [4, 26] of the same molecule?
Answer: 11.6%

Question: What about the inhibition [4, 27] of the same molecule?
Answer: 0.198%

Question: And the inhibition ([5]; at 0.5 µM)?
Answer: 26.1% (inactive)

Question: What about the inhibition [5, 20] of the same molecule?
Answer: 56.5%

Question: What about the inhibition [5, 21] of the same molecule?
Answer: 98.1%

Question: And the inhibition [6, 28]?
Answer: 115%

Question: And the inhibition ([6]; at 0.5 µM)?
Answer: 51.5% (inactive)

Question: And the inhibition [6, 29]?
Answer: 127%

Question: And the inhibition ([7]; at 0.5 µM)?
Answer: 41.3% (inactive)

Question: And the inhibition [7, 30]?
Answer: 44.4%

Question: What about the inhibition [7, 31] of the same molecule?
Answer: 26%

Question: What about the inhibition ([8]; at 0.5 µM) of the same molecule?
Answer: 81.5% (active)

Question: What about the inhibition [8, 32] of the same molecule?
Answer: 67.7%

Question: And the inhibition [8, 33]?
Answer: 88.2%

Question: And the inhibition ([8]; single agent, at 0.05 µM)?
Answer: -14.8%

Question: What about the inhibition ([8]; single agent, at 5 µM) of the same molecule?
Answer: 93.1%

Question: With `Cc1nc(N)ncc1-c1nc(N2CCOCC2)c2sc(C(C)(C)O)cc2n1` as the molecule, how does the liver cell % of control [11] read?
Answer: 78.4% and 78.6% and 93.7%

Question: And the parasite % of control [11]?
Answer: 406% (inactive) and 544% (inactive) and 660% (inactive)

Question: Which liver cell % of control [11] does the source give for `COc1nccc(-c2c(-c3ccc(F)cc3)ncn2C2CCNCC2)n1` here?
Answer: 89.2% and 92.3% and 100%

Question: And the parasite % of control [11]?
Answer: 45.1% (inactive) and 35% (inactive) and 41.5% (inactive)

Question: For `COc1ccccc1N1CCN(CCN(C(=O)C2CCCCC2)c2ccccn2)CC1`, which period change [15] is on record?
Answer: -0.085 h (inactive)

Question: What about the inhibition [16] of the same molecule?
Answer: -3% (inactive)

Question: What about the fluorescence ratio (interference) [17] of the same molecule?
Answer: 1 (inactive)

Question: What about the outcome [18] of the same molecule?
Answer: inactive

Question: What about the z-score [10] of the same molecule?
Answer: -1.04 (inactive)

Question: Which results are given for `O=C(NCCCNc1nc(Nc2cccc(NC(=O)N3CCCC3)c2)ncc1I)c1cccs1`?
Answer: liver cell % of control [11]: 74.4% and 44.5% and 88.3%; parasite % of control [11]: 0.4% (inactive) and 0.22% (inactive) and 6.81% (inactive)

From PubChem BioAssay
